Values without a mark were called inactive.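 The calls were made as follows: active = IC50 below 10 µM at human M5 in a calcium flux test, acting as a negative modulator; inactive = the rest.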
Target: Muscarinic acetylcholine receptor M5 (Homo sapiens) (UniProt P08912)
Test: M5 muscarinic receptor negative allosteric modulators, cell-based, single concentration, human M5 (AID 743025)
Conditions: CHO-K1 hM5, ACh EC80 calcium flux, Fluo-4; at 10 µM; active compounds read low

Chain of Muscarinic acetylcholine receptor M5 (Homo sapiens) (P08912 whole entry, looked up): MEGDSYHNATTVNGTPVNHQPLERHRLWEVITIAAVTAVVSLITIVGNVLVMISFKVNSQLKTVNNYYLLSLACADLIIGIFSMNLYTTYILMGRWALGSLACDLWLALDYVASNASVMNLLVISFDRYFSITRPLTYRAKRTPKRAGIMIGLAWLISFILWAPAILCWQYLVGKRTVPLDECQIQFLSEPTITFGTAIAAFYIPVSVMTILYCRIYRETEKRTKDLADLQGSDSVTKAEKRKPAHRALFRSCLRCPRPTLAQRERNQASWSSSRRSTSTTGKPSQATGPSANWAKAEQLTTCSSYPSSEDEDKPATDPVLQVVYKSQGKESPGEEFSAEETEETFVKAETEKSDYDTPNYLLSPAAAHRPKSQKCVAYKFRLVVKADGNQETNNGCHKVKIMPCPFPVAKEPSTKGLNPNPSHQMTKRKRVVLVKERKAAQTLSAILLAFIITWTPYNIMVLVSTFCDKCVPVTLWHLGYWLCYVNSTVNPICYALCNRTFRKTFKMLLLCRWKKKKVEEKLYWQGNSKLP

| SMILES | activity remaining |
| --- | --- |
| O=C1c2ncccc2C2(c3ccccc3)NCCN12 (configuration not stated) | 67.2% |
| O=C1c2ccccc2C2(c3ccc(Cl)cc3)NCCN12 (configuration not stated) | 78.7% |

— PubChem BioAssay AID743025 (Vanderbilt Specialized Chemistry Center, 2013)
